Screens as filed in PubChem BioAssay.
An excerpt weighted towards active compounds, which were near 2.3% of everything screened.
A549 tox – Nrf2 qHTS screen for inhibitors: counterscreen for cytotoxicity. A549 ARE-Fluc cells, CellTiter-Fluor viability, 18-24 h. Potency, µM (titrated, usually from 46 µM), inactives show at the highest dose activity change, negative = cytotoxicity, hits mostly inhibitors. AID 504648, 2011. 390,000 compounds, 0.16% hits; note: potency is the fitted concentration of half-maximal effect; % is set by controls: 0 for no effect and ±100 for the full control effect
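A549 ARE_Fluc cells in 5% FBS OPTI-MEM were exposed to compounds in concentration-response for 18-24 h at 37 deg C. Viability was read by CellTiter-Fluor fluorescence (Ex 405/Em 525) after 30 min, before the luciferase read.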
Nrf2 inh – Nrf2 qHTS screen for inhibitors | A549 ARE-Fluc reporter, luciferase luminescence, 18-24 h | Potency, µM (highest dose often 46 µM), without a hit: at the highest dose activity change, negative = inhibition, usual class: inhibitors | 360,000 compounds, 2.1% hits; note: potency is the fitted concentration of half-maximal effect; % is set by controls: 0 for no effect and ±100 for the full control effect; nearly all actives have a fitted effect of over 60% in size
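Nrf2 function is reported as luminescence of an ARE-controlled luciferase in A549 cells. Compounds were tested at several concentrations, and a CellTiter-Fluor read on the same wells flagged cytotoxicity.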
Nrf2 ARE act – qHTS of Nrf2 Activators; AREc32 ARE-luciferase reporter (MCF7-derived line), luminescence, 24 h; Potency, µM (top dose mostly 46.1 µM), without a hit: top-dose activation, usual class: activators; 410,000 compounds, 0.31% hits; note: potency is the fitted concentration of half-maximal effect; % of control where 0% means no effect; nearly all actives have a fitted effect of over 65% in size
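For detection, Steady-Glo was added and plates sat 30 min at RT; before that, AREc32_Fluc cells grown overnight in OPTI-MEM/5% FBS had been treated with 23 nL compound for 24 hr at 37 deg C.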
IL-2 act – qHTS of IL-2 Activators; IL-2 activation reporter assay, cell-based qHTS; stimulated with anti-CD3/CD4/CD28 beads; in transgenic mouse T cells; activation, % (series mostly up to about 46 µM); 360,000 compounds, 0.065% hits; AID 652025, 2013; in the data active = activation above about 50%; inconclusive = mostly about 30% to 49%; note: 0% is about no effect
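Unstimulated transgenic mouse T cells preincubated 60 min with compound, then stimulated with anti-CD3/anti-CD4-coated beads plus anti-CD28 for 18 h at 37 degrees C. IL-2 response read as EGFP and DsRed fluorescence by plate cytometry.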
An asterisk follows results filed as active; ? = inconclusive; · = no result shown; [ ] = another dose, or the depositor's remark. Unless noted, calls come from the whole dose curve; as a rule, active = well fitted curve in the direction sought with a large enough effect; inconclusive = small, poorly fitted or top-dose-only effect, or another doubt; inactive = no such curve, though single readings can be large; an effect the other way counts as inactive or inconclusive.

SMILES | A549 tox | Nrf2 inh | Nrf2 ARE act | IL-2 act
Cc1ccc(CNC(=O)CN(c2ccc(C(C)C)cc2)S(=O)(=O)c2c(C)n[nH]c2C)cc1 | ? | 23µM* | 0% | ·
CC1CCCCN1S(=O)(=O)c1ccc(C(=O)Nc2ccccc2-c2nc3ccccc3[nH]2)cc1 (configuration not stated) | -27% | 23µM* | 0% | 0
O=C(CSc1ncc(-c2ccccc2)[nH]1)Nc1ccc(Cl)cc1 | 2% | 28% | 8% | ·
Cc1ccc(C(=O)c2oc3ccccc3c2NC(=O)c2cc(-c3cc(C)ccc3O)n[nH]2)cc1 | -26% | 26µM* | 3% | -3
O=C(COC(=O)c1cc([N+](=O)[O-])ccc1N1CCOCC1)Nc1cccc(F)c1 | 4.6µM* | ? | 1% | -3
CS(=O)(=O)N(CC(=O)N1CCN(c2cccc(Cl)c2)CC1)C1CCCCC1 | -5% | -10% | 0% | -1
CC(=O)c1ccc(N2CCN(C(=O)CCCc3nc4ccccc4s3)CC2)cc1 | 3% | 15µM* | 2% | -1
Cc1ccc2oc3c(c(=O)c2c1)C(c1ccc(O)cc1)N(c1nc(C)c(C)s1)C3=O (configuration not stated) | -2% | -4% | 0% | ·
Clc1cccc(Cl)c1C[n+]1ccc2ccccc2c1 | -3% | 6.5µM* | 0% | 0
COC(=O)/C(N=Nc1cccc(C(F)(F)F)c1)=C(\C)O | -2% | -2% | 1% | -1
CCc1ccc(C(=O)COC(=O)c2cc([N+](=O)[O-])ccc2NCCO)cc1 | 15µM* | 7.3µM* | 3% | -4
Cc1nn(-c2ccccc2)c2nc(C3CC3)cc(C(=O)Nc3ccc(F)cc3)c12 | ? | -18% | -1% | ·
COc1ccccc1NC(=O)Cc1csc(NC(=S)Nc2ccccc2)n1 | 18µM* | 21µM* | 3% | -2
Nc1nonc1-n1nnc(C(=O)N/N=C/c2ccccc2)c1CN1CCc2ccccc21 | 1% | 10% | 0% | 0
CC(C(=O)NCc1ccc(F)cc1)n1ccc2cc(S(=O)(=O)N3CCCC3)ccc21 (configuration not stated) | -17% | 21µM* | -1% | -4
Cc1ccc(CNC(=O)c2ccc(Cn3c(=O)c4ccccc4n(CC(=O)Nc4ccc(C)cc4C)c3=O)cc2)cc1 | -3% | 7% | -1% | ·
Cc1nn(C)c(C)c1CN(C)C(=O)c1cnn2c1NC(c1ccccc1)CC2C(F)(F)F (configuration not stated) | -2% | ? | 0% | -2
Cc1ccccc1NC(=S)NC(=O)/C=C/c1ccco1 | -26% | ? | 18µM* | -1
CCn1ccc2cc(OC)ccc2c1=S | -14% | -13% | 3% | -3
COc1ccc(NC(=O)c2ccc(-c3nc(CSc4ccccc4)c(C)o3)cc2)cc1OC | -15% | ? | 4% | ·
Cc1cc(C)n(-c2ccc(C(=O)Nc3ccc(S(=O)(=O)N(C)C)cc3)cc2)n1 | -23% | ? | 0% | 0
Cc1nnsc1NC(=O)OCc1ccc(C(C)(C)C)cc1 | -14% | 10µM* | 1% | 1
CCCCn1c(SCC(=O)Nc2ccc3c(c2)OCCO3)nnc1C(CC)N(C)C (configuration not stated) | 6% | ? | 0% | 2
Cc1cc(C)c(NC(=S)NC(NC(=O)c2ccccc2)C(Cl)(Cl)Cl)c(C)c1 (configuration not stated) | -13% | ? | 7% | -5
CCCn1cc(S(=O)(=O)c2ccc(C)c(C)c2)c(=O)c2cc(F)c(N3CCCCC3)cc21 | 1% | -21% | 0% | ·
SMILES | A549 tox | Nrf2 inh | Nrf2 ARE act | IL-2 act
Cc1nn(Cc2ccc(Cl)c(Cl)c2)c(C)c1NC(=O)c1sc2ccccc2c1Cl | -26% | 15µM* | 0% | 1
COc1ccc(-c2[nH]c(-c3ccc4c(c3)OCO4)nc2-c2ccccc2)cc1 | ? | 21µM* | -1% | 0
CCN(CC)C(=O)c1ccc2c(c1)N(Cc1ccc(C(F)(F)F)cc1)C(=O)c1ccccc1S2 | -2% | 12µM* | 0% | ·
CC1=Nc2cc(C(=O)NC3CCCCC3)ccc2Sc2ccc(Cl)cc21 | -12% | · | 1% | ·
Cc1cccc(CSC(Nc2ccc(F)cc2)=C(C#N)C#N)c1 | -27% | 18µM* | 20% | 0
O=C(NC1CCCCC1)C(c1ccc2ncccc2c1)N(Cc1ccccc1)C(=O)c1cccs1 (configuration not stated) | -26% | 18µM* | 3% | 1
COc1c(Br)cc(Br)cc1/C=N/NC(=O)c1ccncc1 | -2% | -6% | 1% | 0
CCn1c(=O)c([N+](=O)[O-])c(N2CCSCC2)c2ccccc21 | -8% | 16µM* | 0% | -1
S=C(NCc1ccco1)N1CCN(c2cccc(Cl)c2)CC1 | 7% | 15µM* | 2% | 0
CCN(CC)C(=O)c1sc2c(c1C)c(=O)n(-c1ccccc1)c(=O)n2CC(=O)N(CC)c1cccc(C)c1 | 1% | · | 1% | ·
COc1ccc(NC(=O)CSc2nc(-c3ccc(OC)c(OC)c3)[nH]c2-c2ccc(C)cc2)cc1 | -11% | -4% | 8% | ·
O=C(Nc1ccc(SC(F)F)cc1)c1ccc2c(=O)n3c(nc2c1)CCC3 | ? | 5.8µM* | 7% | 0
CC(O)CNc1nc2c(c(=O)n(C)c(=O)n2C)n1C/C=C/c1ccccc1 (configuration not stated) | -6% | 23µM* | 0% | 1
CC(C)(C)OC(=O)N1CCN(c2ccc(CNC(=O)c3ccc(Cl)cc3)cc2)CC1 | -27% | 10µM* | -1% | -2
COc1ccc(OC)c(C2=Nn3c(nnc3-c3ccccc3C)SC2)c1 | -1% | -22% | · | ·
Cc1nc2ccccc2n1Cc1ccccc1Br | 1% | 4% | 0%[9.22 µM] | -3
CCOC(=O)C1=C(O)/C(=C/c2cn(CC(=O)N3CCCC3)c3ccccc23)SC1=Nc1ccccc1 | -10% | ? | 1% | 219*
O=C(Cc1ccc(-c2ccccc2)cc1)NCCS(=O)(=O)N1CCN(c2ccccc2F)CC1 | -5% | · | 0% | ·
Cc1nc2ccc(NC(=O)c3ccc(S(=O)(=O)N(C)C)cc3)cc2s1 | 1% | ? | 0% | 4
COc1ccc(OC)c(C2=Nn3c(nnc3C3CCCCC3)SC2)c1 | -18% | 21µM* | 0% | -6
O=S(=O)(NCC(c1ccco1)S(=O)(=O)c1cccs1)c1ccc(F)c(C(F)(F)F)c1 (configuration not stated) | 11% | · | 27% | ·
CCOC(=O)CC(NC(=O)CCc1c(C)nc2c(-c3ccccc3)c(C)nn2c1C)c1ccc(C)cc1 (configuration not stated) | ? | ? | 0% | ·
Cc1ccc(CNC(=O)CS(=O)(=O)Cc2nc(-c3ccccc3C)oc2C)cc1 | -17% | ? | 0% | ·
